Compounds with a hit are over-represented: about 8.1% of the library has one in this group of screens.
Hedgehog inh: Sonic Hedgehog pathway inhibition | Shh-LIGHT2 Gli-luciferase reporter, 30 h | inhibition, % (no concentration beside the values) | 22,000 compounds, 2.1% hits;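 active = mean inhibition across valid replicates above about 65%, limit read from the data; inconclusive = mean under the limit, yet half or more replicates past it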;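 note: pathway switched on by Shh-conditioned medium diluted 1 in 25 in low serum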
NOMO-1 viab: STK33 inhibitor candidate reducing NOMO-1 cell viability; NOMO-1 AML viability, CellTiter-Glo luminescence, 72 h; inhibition, % (concentration not given with the values); 37,000 compounds, 7.5% hits; in the data active = inhibition above about 80%; inconclusive = no clear call, values can overlap the other calls
MITF inh: MITF inhibition. TRPM1 promoter luciferase, luminescence, 24 h. inhibition, % (no concentration beside the values). 37,000 compounds, 0.28% hits. AID 2240; in the data active = inhibition above about 85%; inconclusive = no clear call, values can overlap the other calls; inactive = below about 68%;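 note: human melanocyte line stably carrying TRPM1 promoter luciferase reporter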
PD-1 reversal: reversal of PD-1 mediated T-cell inhibition; 29,000 tested, under 10 active; activation, % (test concentration not listed); primary human CD4 T cells, PD-L1 beads, CellTiter-Glo 96 h; call rule not given here
Large screens that a line does not name were inactive.

C[C@H]1CN([C@@H](C)CO)C(=O)c2cc(NS(=O)(=O)c3ccc(F)cc3)ccc2O[C@H]1CN(C)Cc1ccc2c(c1)OCO2	NOMO-1 viab 93
S=C(NCc1ccco1)NCC1CC(c2ccccc2)=NO1 (centres undefined)	none (no result: Hedgehog inh)
C[C@H]1CN([C@@H](C)CO)C(=O)Cc2cc(NC(=O)Nc3ccccc3)ccc2O[C@@H]1CN(C)Cc1ccc(C(F)(F)F)cc1	none
C[C@@H]1CN([C@@H](C)CO)C(=O)Cc2cc(NC(=O)Nc3cccc4ccccc34)ccc2O[C@@H]1CN(C)Cc1ccc2c(c1)OCO2	NOMO-1 viab 97
O=C1c2ccccc2O[C@@H](c2ccc(Cl)cc2)[C@@H]1O	NOMO-1 viab 114
COc1cc(O)c(Cc2ccccc2O)c(O)c1C(=O)CCc1ccccc1	NOMO-1 viab 114
COc1ccc(S(=O)(=O)Nc2ccc3c(c2)CC(=O)N([C@@H](C)CO)C[C@H](C)[C@H](CN(C)Cc2ccc(Oc4ccccc4)cc2)O3)cc1	none
COc1ccc(/C=N/n2cnnc2)cc1	none (no result: Hedgehog inh)
Cc1ccc(S(=O)(=O)N(C)C[C@H]2Oc3c(NC(=O)CCCCCC(=O)Nc4ccccc4N)cccc3C(=O)N([C@H](C)CO)C[C@H]2C)cc1	none (no result: Hedgehog inh)
C[C@@H]1CN([C@H](C)CO)C(=O)c2cc(NS(=O)(=O)c3ccc(Cl)cc3)ccc2O[C@@H]1CN(C)Cc1ccc(Cl)c(Cl)c1	NOMO-1 viab 90 (no result: PD-1 reversal)
O=C1N=c2ccccc2=N/C1=N\C(=S)Nc1ccccc1	NOMO-1 viab 122
C[C@H](CO)N1C[C@H](C)[C@H](CN(C)Cc2ccccc2)Oc2ccc(NC(=O)Nc3cccc4ccccc34)cc2CC1=O	none
COC1CC(O[C@H]2CC[C@]3(C)C4CC[C@@]5(C)C(=O)[C@]4(CC[C@@H]3C2)CC[C@@H]5C2=CC(=O)OC2)OC(C)C1OC1OC(COC2OC(CO)C(O)C(O)C2O)C(O)C(O)C1O (some centres undefined)	NOMO-1 viab 111
COc1ccc(NC(=O)Nc2ccc3c(c2)CC(=O)N([C@@H](C)CO)C[C@H](C)[C@H](CN(C)Cc2ccc(C(=O)Nc4ccccc4N)cc2)O3)cc1	NOMO-1 viab 126 (no result: Hedgehog inh)
C[C@@H]1CN([C@H](C)CO)C(=O)Cc2cc(NC(=O)Nc3ccc(F)cc3)ccc2O[C@H]1CN(C)S(=O)(=O)c1ccccc1	none (no result: Hedgehog inh, PD-1 reversal)
C[C@@H]1CN([C@H](C)CO)C(=O)c2cccc(NC(=O)NC3CCCCC3)c2O[C@@H]1CN(C)Cc1ccc(C(=O)Nc2ccccc2N)cc1	NOMO-1 viab 127 (no result: Hedgehog inh)
O=c1[nH]c(=O)n(C2C[C@H](O)[C@@H](CO)O2)cc1C(F)(F)F (some centres undefined)	NOMO-1 viab 108 (no result: PD-1 reversal)
C[C@@H]1CN([C@H](C)CO)C(=O)c2cccc(NC(=O)Nc3ccc(F)cc3)c2O[C@H]1CN(C)Cc1ccc(C(=O)Nc2ccccc2N)cc1	NOMO-1 viab 127 (no result: Hedgehog inh)
CC(C)(C)c1ccc(-c2[nH]nc(NS(=O)(=O)c3ccccc3)c2Br)cc1	Hedgehog inh 95, NOMO-1 viab inconclusive
C[C@@H]1CN([C@H](C)CO)C(=O)c2cccc(NC(=O)CCCCCC(=O)Nc3ccccc3N)c2O[C@@H]1CN(C)CC1CCCCC1	NOMO-1 viab 119 (no result: Hedgehog inh)
C[C@@H]1CCCCO[C@H](CN(C)Cc2ccc(C(=O)Nc3ccccc3N)cc2)[C@@H](C)CN([C@H](C)CO)C(=O)c2cc(NS(=O)(=O)c3cn(C)cn3)ccc2O1	none (no result: Hedgehog inh)
COc1ccc2c(c1)c(=O)oc1cc(OC(C)C)ccc12	none
CCc1cccc(C(C)C)c1NS(=O)(=O)c1ccc(C)cc1	none
COc1ccc(Cl)cc1NC(=O)CN(C)S(=O)(=O)c1ccc2ccccc2c1	none (no result: Hedgehog inh)
CCn1c(SCC(=O)Nc2ccc(C)c(C)c2)nnc1-c1ccncc1	none (no result: Hedgehog inh)
Cc1ccc(S(=O)(=O)N(C)C[C@H]2OCCCC[C@@H](C)Oc3ccc(NS(=O)(=O)c4ccccc4)cc3C(=O)N([C@H](C)CO)C[C@@H]2C)cc1	none
C[C@@H]1CN([C@@H](C)CO)C(=O)Cc2cc(NC(=O)Nc3ccccc3)ccc2O[C@@H]1CN(C)Cc1ccc(C(F)(F)F)cc1	NOMO-1 viab 119
CC1CCC(C(C)C)C(NC(=O)c2cccc3ccccc23)C1 (centres undefined)	NOMO-1 viab 82
Cc1ccc(-c2nnc(SCC(=O)Nc3ccccc3F)n2C)cc1	none (no result: Hedgehog inh)
O=c1cc(-c2ccccc2)oc2ccccc12	none
Cc1ccc(S(=O)(=O)Nc2ccc3c(c2)CC(=O)N([C@H](C)CO)C[C@H](C)[C@H](CN(C)Cc2ccc(Oc4ccccc4)cc2)O3)cc1	NOMO-1 viab 110.5
CCN(CC(=O)Nc1cccc(OC)c1)S(=O)(=O)c1ccc(C)cc1	none (no result: Hedgehog inh, PD-1 reversal)
COc1ccc(S(=O)(=O)N(C)C[C@H]2Oc3ccc(NC(=O)Nc4ccc(C(F)(F)F)cc4)cc3CC(=O)N([C@H](C)CO)C[C@H]2C)cc1	none
O=C(/C=C/c1ccc(O)c(O)c1)OCCc1ccccc1	Hedgehog inh 77, NOMO-1 viab 141
C=C(C(=O)O[C@H]1C[C@]2(C)C(C(C=O)CC[C@H]2O)[C@H]2OC(=O)C(=C)[C@H]12)C(O)CO (some centres undefined)	NOMO-1 viab 104
C[C@H]1CN([C@@H](C)CO)C(=O)c2cc(NC(=O)Nc3ccc(C(F)(F)F)cc3)ccc2O[C@H]1CN(C)Cc1ccc2c(c1)OCO2	NOMO-1 viab 106 (no result: Hedgehog inh)
C[C@@H]1CN([C@@H](C)CO)C(=O)c2cccc(NC(=O)Nc3ccc(C(F)(F)F)cc3)c2O[C@H]1CN(C)Cc1ccc(C(=O)Nc2ccccc2N)cc1	NOMO-1 viab 128 (no result: Hedgehog inh)
COc1ccc(C(NC(=O)c2cccnc2)c2cc(Cl)c3cccnc3c2O)cc1OC (centres undefined)	NOMO-1 viab 109 (no result: Hedgehog inh, PD-1 reversal)
C[C@@H]1CCCCO[C@H](CN(C)Cc2ccc(C(F)(F)F)cc2)[C@@H](C)CN([C@H](C)CO)C(=O)c2cc(NC(=O)CCCCCC(=O)Nc3ccccc3N)ccc2O1	NOMO-1 viab 131 (no result: Hedgehog inh)
CCN(CC)C(=O)N1CCN(CCC#N)CC1	none (no result: Hedgehog inh)
C[C@H](CO)N1C[C@H](C)[C@H](CN(C)S(=O)(=O)c2ccc(Cl)cc2)Oc2ccc(NC(=O)Nc3ccc(F)cc3)cc2CC1=O	NOMO-1 viab 124.8
CNC(=S)N1N=C2c3ccccc3CCC2C1c1ccc(OC)cc1 (centres undefined)	none (no result: Hedgehog inh)
COc1cc(OC)c(C(=O)c2ccc(O)cc2)c(OC)c1	none (no result: PD-1 reversal)
CC(=O)O[C@@H]1CC[C@@]2(C)C(C[C@@H](OC(C)=O)[C@@]3(C)C4=CC(=O)O[C@@H](c5ccoc5)[C@]4(C)CCC23)C1(C)C (some centres undefined)	none (no result: PD-1 reversal)
COc1cccc(C(=O)NC(c2ccccc2OC)c2c(O)ccc3ccccc23)c1 (centres undefined)	none (no result: Hedgehog inh)
COc1ccc(S(=O)(=O)N(CC(=O)O)C2CCCCC2)cc1Cl	none (no result: Hedgehog inh, PD-1 reversal)
COC(=O)c1cc(NC(=S)NCc2cccnc2)cc(C(=O)OC)c1	NOMO-1 viab 106.4 (no result: Hedgehog inh)
C[C@@H]1CN([C@H](C)CO)C(=O)c2cccc(NC(=O)CCCCCC(=O)Nc3ccccc3N)c2O[C@H]1CN(C)Cc1ccc(-c2ccccc2)cc1	NOMO-1 viab 126 (no result: Hedgehog inh)
C[C@@H]1CN([C@@H](C)CO)C(=O)c2cc(NS(=O)(=O)c3ccccc3)ccc2O[C@@H]1CN(C)Cc1ccc(Cl)c(Cl)c1	NOMO-1 viab 103
Cc1ccc(S(=O)(=O)NC(C)C(=O)O)cc1C (centres undefined)	none (no result: Hedgehog inh, PD-1 reversal)
C[C@H](CO)N1C[C@H](C)[C@H](CN(C)S(=O)(=O)c2ccc(Cl)cc2)Oc2c(NC(=O)c3ccc(-c4nccs4)cc3)cccc2C1=O	Hedgehog inh 94.6, NOMO-1 viab 84.0
CC1(C)CC(=O)C2=C(C1)N(CC1CCCO1)C(=O)C2(NC(=O)c1ccccc1)C(F)(F)F (centres undefined)	none (no result: Hedgehog inh)
CCCOc1ccc2nc(NC(=O)OC)[nH]c2c1	NOMO-1 viab 104 (no result: PD-1 reversal)
C[C@@H]1CN([C@@H](C)CO)C(=O)c2cccc(NC(=O)Nc3ccc(C(F)(F)F)cc3)c2O[C@@H]1CN(C)Cc1ccc(C(F)(F)F)cc1	NOMO-1 viab inconclusive

Assay outcomes from PubChem.
